Whole data set: some 33,000 sequences, median “E-score (-0.5 to 0.5)” near -0.016, cut for the highest 2% near 0.32. The sample as a whole holds a higher share of the highest values than the screen did.
biological target: T1, Stp1 (UniProt B3LFK1); experiment: PBM E-score (8-mer binding enrichment) (E-score (-0.5 to 0.5)); higher = stronger / more preferred TF binding; settings: protein concentration: 200 nM; construct: GST-full length
T1 sequence: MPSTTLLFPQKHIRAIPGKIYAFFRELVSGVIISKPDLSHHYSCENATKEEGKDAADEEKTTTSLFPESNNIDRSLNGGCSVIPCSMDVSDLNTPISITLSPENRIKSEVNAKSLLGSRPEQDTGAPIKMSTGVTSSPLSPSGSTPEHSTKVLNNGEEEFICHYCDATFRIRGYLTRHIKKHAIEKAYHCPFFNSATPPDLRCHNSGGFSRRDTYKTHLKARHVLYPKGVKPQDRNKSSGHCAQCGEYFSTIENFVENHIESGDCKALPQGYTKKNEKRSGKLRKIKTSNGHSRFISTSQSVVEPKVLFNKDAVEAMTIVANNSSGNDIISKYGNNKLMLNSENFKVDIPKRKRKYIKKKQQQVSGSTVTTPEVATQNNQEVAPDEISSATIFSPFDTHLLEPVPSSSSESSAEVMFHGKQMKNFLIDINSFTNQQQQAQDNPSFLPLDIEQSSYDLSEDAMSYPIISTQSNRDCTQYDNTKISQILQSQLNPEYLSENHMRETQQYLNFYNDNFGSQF
Summary of the method: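 The E-score, a modified Wilcoxon-Mann-Whitney statistic, was computed by the Universal PBM Analysis Suite for every ungapped eight-base word pooled with its reverse complement. Scans behind it were normalised with masliner after bound GST-tagged yeast transcription factors were detected with fluorescent anti-GST. The proteins, at about 100-200 nM, had been applied to universal all-10-mer Agilent arrays made double-stranded by primer extension.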

Sequence	PBM E-score
ATATTAGG	0.0795
AGGCTCCA	-0.0273
ACCGGCTC	-0.0667
CCTGGCCG	-0.105
CAACGCCA	0.0795
CCCGTTGA	-0.0684
AGCTATGA	-0.183
ACCAGATG	-0.146
CTAGACGA	0.105
ACTGCGGA	0.0949
GGGCGCAC	-0.0463
ATTGATTC	0.265
AGATCCTC	-0.251
ACCGTAGA	0.0293
GTGGCATA	0.0347
CTCATCTC	0.0521
AGTGCGGC	0.379
ATAAAGGA	-0.201
AAGCCGCC	0.177
CTGCTTAC	-0.0697
AGACACGG	0.363
GTCGACTA	0.157
CCCCGCCC	0.139
CTAATGCC	0.221
GCCACGCC	0.267
TGGCGAAA	0.088

Sequence	PBM E-score
CAGAGGTA	0.062
CAGCACTA	-0.0254
AACTATCG	-0.203
AGGCCGCC	-0.0139
AGTTGAGA	-0.0601
CCCGTTCC	-0.00751
CTGCCCCC	-0.327
CTATGGTA	-0.0844
GGAGTCAC	-0.236
ACAGTCTA	-0.00216
GGGCATAA	0.0801
CAAGGCTC	0.0922
ATATCGCC	0.322
GCCGCATA	0.457
CACGGCAA	0.469
GATGGTCC	-0.219
AGCGCCAA	-0.059
AAGGCCGC	0.314
TTTATAAA	0.376
ATGGTGCG	-0.0219
GCGCGGCC	0.4
AGGCGCGG	0.355
CGAGCCGA	0.124
CGGCCTTA	0.293
TGACCGCA	0.025
CCGTCATA	0.0738

Sequence	PBM E-score
CCGGCAAG	-0.0231
CAAGCCGC	0.299
CCGAGCCC	-0.29
ACCGTCCC	-0.184
GCCGGCGA	-0.00476
CCCTTATA	-0.15
CCGGCGGC	0.152
AGAACCTA	-0.109
ATCACTAA	0.0331
AATTGCCG	0.341
AAGTCCGT	-0.0471
CTACCTCA	-0.152
CGGCGCGA	0.477
CCCTATCG	-0.196
CAGGAGCC	-0.0638
AAGGCGGT	0.105
AGAGGCAC	0.366
GGGGCAGA	-0.0961
ACTCGATC	-0.0856
GCAAGGCC	0.151
AGACGGCA	0.449
CGTGCCAG	0.172
GGCATTAC	0.364
GCATTGGC	-0.0163
CAACGGCG	0.429
TATAAATA	0.198

Sequence	PBM E-score
GAAACGCC	0.289
ACATAGTC	-0.0859
CCCTATTC	-0.0984
ATGGTGCC	0.372
AAATTAAG	-0.00684
CATATGGG	-0.035
GAGAAGCC	-0.0953
CGGCTCAG	0.379
AGCCGCTA	0.119
ATAATGCG	-0.0164
AAAATGCA	-0.0731
CACGGCTC	0.469
CGGGCACA	-0.106
CAGAACGA	0.00724
AGGTGAAG	-0.132
AAGCGGAT	-0.0611
ATAGCGCC	0.357
GGGCCGCA	0.285
CCGAACGA	-0.0055
CAAGTGAA	0.00842
AAGGCGTC	0.296
CCTAACAC	0.067
CGGCTTAG	0.0549
CGGCACAG	0.398
AGAGTATG	-0.303
AAGGCGGG	-0.112

Sequence	PBM E-score
TATTGCGA	0.165
TGACGGCA	0.175
CCCGTACA	-0.0395
GCGCGGAA	0.263
AGACAAAG	0.00552
CCCGTGGA	-0.0712
CTGGGGAC	-0.392
AGTCCTTG	-0.0837
GAATTCTC	0.0702
AAAACATG	-0.00948
CGGCAGAA	0.328
GATCGCAA	0.0331
ACGCGGAT	0.236
ACGCGCCC	0.289
ATTTCAAA	0.134
TGGCGCCA	0.26
GGGCGCGA	0.28
CTCGCCAC	-0.0166
CACGCTAC	-0.0658
AACGAGAC	-0.0773
ATCCGTGA	0.00902
ACACGGCG	0.488
TGGCTTAA	0.193
ATGTCCTC	-0.113
CGGCGCCG	0.484
ACGGCGAT	0.479

Sequence	PBM E-score
ATGCCGGG	-0.0642
ACGCTAAG	0.00258
ATGCGGGC	0.0547
ATTCCGCA	0.0903
ACCGCCGA	0.0744
AGTTTGTC	-0.0407
AGTCGAAC	-0.146
AAGGCTCT	0.21
TAAGTCGA	-0.123
AGGCGCTA	0.358
AGAGCTAT	-0.179
GGGGCGTA	-0.174
CATTGCGC	0.0607
CAGGATTC	-0.173
AGCGGCAG	0.301
AGTATAAA	0.297
ATCAGAGC	0.0942
ATCGGCTC	0.136
CGGCGCCA	0.463
AGCGCCCT	0.319
GTGCATAA	0.183
GGGCGACA	0.0209
GCGGCATA	0.435
ACCGCGGA	-0.0118
CGCACCGA	0.0478
CAATCCAC	-0.128

Sequence	PBM E-score
CGTGCGAC	0.0732
ATACGGGC	-0.0186
CTCAGAAG	-0.0989
AACCTGTC	-0.17
ACCGTGCC	0.313
GGCGCCGA	0.421
AGGGCGTC	0.131
CGGACGTC	-0.00174
AGCACTTG	-0.266
AACGGCTT	0.366
GCGCGGAC	0.256
AAAGCACT	-0.0405
AGGGCACG	0.302
CTGTGCGA	-0.0295
CTTTTAGA	0.0884
ACTACGGA	-0.0355
GCGCCTGA	0.16
ACCGTAAA	0.0391
CAGCGAAA	-0.0495
GGGCATGA	-0.0369
